This is a sample that favours compounds with a hit; in the whole collection about 28% have one here.
D1 allo mod = D1 dopamine receptor (human) allosteric modulation; hit rate 5.9% among 58,000; HEK293 D1, CRE-luciferase, dopamine EC30 potentiation; actives deviate in either direction; P21728; AID 641; B-score at 10 µM;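 active = luminescence count or its row- and column-corrected plate score outside the 99.7% band of the plate's sample wells, on either side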
CYP2C19 act = activators of human cytochrome P450 2C19; activation factor at 5 µM; 96,000 tested, under 10 active; recombinant CYP2C19, luciferin-H EGE luminescence; hits give high values; 0 = fully inhibited enzyme, 1 = untreated enzyme;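 active = activation factor of at least 2 at 5 µM in the primary screen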;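 note: 0 = wells with 2.5 mM tranylcypromine and 1 = vehicle-only wells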
hDAT+cocaine = human DAT dopamine uptake with cocaine, either direction; Q01959; LLC-PK1 hDAT cells, [14C]-dopamine uptake with cocaine IC80; actives deviate in either direction; B-score at 10 µM; hit rate 1.3% among 110,000;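 active = Z score or B-score, a plate-position-corrected score, falls beyond the plate's 99.7% confidence bounds, in either direction; inactive = both scores lie inside the 99.7% bounds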;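 note: scored against the spread of the other compound wells on the same plate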
Target sequence (Q01959 whole entry, looked up): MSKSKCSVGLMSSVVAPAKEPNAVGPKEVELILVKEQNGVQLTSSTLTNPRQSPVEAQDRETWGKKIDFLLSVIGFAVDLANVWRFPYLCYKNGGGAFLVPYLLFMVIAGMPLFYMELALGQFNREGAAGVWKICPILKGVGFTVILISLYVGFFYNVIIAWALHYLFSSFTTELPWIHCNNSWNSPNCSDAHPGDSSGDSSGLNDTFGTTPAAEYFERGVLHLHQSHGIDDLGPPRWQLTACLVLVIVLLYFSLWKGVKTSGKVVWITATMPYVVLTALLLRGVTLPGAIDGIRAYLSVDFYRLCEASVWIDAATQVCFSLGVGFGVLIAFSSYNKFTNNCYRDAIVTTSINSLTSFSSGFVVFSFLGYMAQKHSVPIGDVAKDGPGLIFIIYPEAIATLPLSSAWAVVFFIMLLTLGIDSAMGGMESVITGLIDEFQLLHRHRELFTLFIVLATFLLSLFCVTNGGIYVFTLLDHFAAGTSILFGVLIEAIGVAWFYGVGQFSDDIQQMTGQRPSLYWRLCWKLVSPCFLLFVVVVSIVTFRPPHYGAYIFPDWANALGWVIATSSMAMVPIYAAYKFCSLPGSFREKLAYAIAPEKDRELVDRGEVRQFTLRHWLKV
CYP2C19 inhib = blocks human cytochrome P450 2C19 | AID 778 | hit rate 21% among 96,000 | CYP2C19 Supersomes, luciferin-H EGE luminescence, 30 min | inhibition, % at 5 µM;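 active = CYP2C19 inhibition above a set limit at 5 µM in the primary screen, cut at about 50% in these data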;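 note: plate controls were negative control wells for no effect and 2.5 mM tranylcypromine positive control for full effect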
CYP2C9 inh = human CYP2C9 inhibition; hit rate 20% among 96,000; P11712; CYP2C9 Supersomes, luciferin-H conversion, luminescence; inhibition, % at 5 µM; AID 777;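 active = blocking of liver enzyme CYP2C9 beyond about 50% at 5 µM, limit read from the data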
CYP2C9 activ = activators of human CYP2C9. P11712. recombinant CYP2C9, luciferin-H conversion, luminescence; hits give high values; factor 1 = untreated enzyme, 0 = blocked. activation factor at 5 µM. hit rate 1.4% among 96,000;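 active = activation factor of 2 or more for CYP2C9 at a 5 µM dose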;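 note: 0 = sulfaphenazole-blocked wells and 1 = vehicle-only wells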
D1 mod confirm = confirmation of human D1 dopamine receptor allosteric modulators | luminescence at 10 µM | shares compounds with D1 allo mod | HEK293 D1 CRE-luciferase, dopamine EC30 potentiation; hits give high values | hit rate 88% among 2,200;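 active = luminescence in either of two replicates above the same-plate mean plus 3 SD of the low-dose dopamine control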
D1 ag no DA = D1 (human) signaling in absence of dopamine | shares compounds with D1 allo mod | HEK293 D1 CRE-luciferase, luminescence, no dopamine; hits give high values | luminescence at 10 µM | hit rate 0.8% among 1,900; in the data active = luminescence above about 3900
Isoprot counter = counter-screen for D1 modulators: isoproterenol response in HEK293 cells; shares compounds with D1 allo mod; HEK293 D1 CRE-luciferase, isoproterenol EC30 counter-screen; calls only at 10 µM; hit rate 63% among 2,200; AID 647;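 active = luminescence in either replicate above plate mean of wells with a partly effective reference agonist dose plus 3 SD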;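 note: isoproterenol raises cAMP through native beta-adrenoceptor Gs so signal bypasses D1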
Active calls of the source: *; i = inactive; x = no result shown; + = active, no number.

SMILES | D1 allo mod | CYP2C19 act | hDAT+cocaine | CYP2C19 inhib | CYP2C9 inh | CYP2C9 activ | D1 mod confirm | D1 ag no DA | Isoprot counter
CCCOc1ccccc1NC(=O)c1ccc(N)cc1 | 3* | 0.6 | 0.67 | 39 | -168 | 2.7* | 7556* | 1560 | i
N/C(=N/O)c1nc(N2CCCC2)nc(N(c2ccccc2)c2ccccc2)n1 | 7.2* | 0.9 | -2.3 | 10 | 7 | 0.9 | 13376* | 1828 | +
Cc1onc(-c2ccccc2)c1C(=O)Nc1ccc2c(c1)OCO2 | 5* | 0 | 0.45 | 99* | 79* | 0.2 | 11760* | 1796 | i
C=CCN=C(NC#N)SCC(=O)c1cccc(OC)c1 | 12* | 0.1 | 0.11 | 95* | -26 | 1.3 | 10808* | 1776 | +
Cc1ccnc(SCC(=O)Nc2c(C)n(C)n(-c3ccccc3)c2=O)n1 | x | 1.2 | 2.5 | -16 | -21 | 1.2 | x | x | x
C=CCn1c(SCc2cccnc2)nnc1-c1ccncc1 | 0.05 | 0.8 | 0.17 | 23 | 4 | 1 | x | x | x
O=C(O)c1cn(-c2ccccc2)nc1C(=O)O | x | x | -0.65 | x | x | x | x | x | x
COC(=O)c1ccc2c(=O)n(CCN3CCOCC3)c(SCC(=O)NC3CCCCC3)nc2c1 | -0.018 | x | x | x | x | x | x | x | x
CCCCOc1ccc(CSc2nncn2N)cc1 | -0.26 | 0.8 | 0.034 | 20 | 11 | 0.9 | x | x | x
Cc1ccc(S(=O)(=O)CCc2nnc(NC(=O)COc3cccc(C)c3)s2)cc1 | x | 1 | 0.38 | -4 | 5 | 0.9 | x | x | x
CCOC(=O)C(C)Oc1ccc(C2NC(=O)NC(C)=C2C(=O)Nc2ccccc2C)cc1 (stereo unspecified) | -1.2 | 0.8 | 0.54 | 20 | 21 | 0.8 | x | x | x
CCOc1ccccc1-c1nc(-c2cccc(Br)c2)no1 | x | 1 | -0.64 | 1 | -74 | 1.7 | x | x | x
O=C(NCc1cccc(Br)c1)C1CC(c2cc(C(F)(F)F)cc(C(F)(F)F)c2)=NO1 (stereo unspecified) | x | x | 0.033 | x | x | x | x | x | x
CCN(CC)CCN(C(=O)Cn1nnc(-c2ccc(OC)c(OC)c2)n1)C(C(=O)NC1CCCC1)c1ccc(F)cc1 (stereo unspecified) | x | 0.8 | 1.3 | 25 | 3 | 1 | x | x | x
CC(=O)Nc1nc(CC(C)C)cc(-c2ccco2)c1C#N | 9.7* | 1.1 | 0.62 | -11 | 1 | 1 | 15584* | x | +
O=C(Nc1ccc(Cl)cc1)c1cccs1 | x | 0.8 | 1.5 | 20 | -4 | 1 | x | x | x
CC(C)Cn1c(=O)c(C(=O)Nc2cnccn2)c(O)c2ccccc21 | 3.4* | 1.1 | -0.093 | -5 | -9 | 1.1 | 9760* | 1672 | i
COc1cc(C2C(C#N)=C(N)N(c3cccnc3)C3=C2C(=O)CCC3)ccc1O (stereo unspecified) | x | 1 | 0.098 | 0 | 26 | 0.7 | x | x | x
C=CCSc1nc(N)c2c(C)c(C)sc2n1 | 4.9* | 0.1 | -0.44 | 88* | 58* | 0.4 | 18248* | 1540 | +
CC(C)c1nc2sc3c(SCC(=O)NCc4ccco4)ncnc3c2c2c1CCC2 | 14* | 0.4 | 0.083 | 59* | 70* | 0.3 | 17912* | x | i
COc1cccc(Nc2ncccc2C(=O)NCc2ccccc2)c1 | 11* | 0.8 | 2.9 | 22 | -16 | 1.2 | 21276* | 1540 | +
CC(=O)Nc1ccc(S(=O)(=O)N(CC(=O)O)Cc2ccccc2)cc1 | -0.083 | 1 | -0.52 | 4 | -7 | 1.1 | x | x | x
CCOc1ccc(S(=O)(=O)Nc2ccc3c(c2)OCO3)c2cccnc12 | 4.8* | 0.2 | -0.012 | 82* | 38 | 0.6 | 9784* | 1612 | +
Cc1cc(C)nc(SCC(=O)Nc2ncc3c(n2)CC(C)(C)CC3=O)n1 | 5.3* | 1.1 | 1.4 | -9 | -40 | 1.4 | 7004* | 1576 | i
N#Cc1ccc(-c2ccco2)nc1SCc1ccccc1 | 3.1* | 1 | -0.62 | -1 | 21 | 0.8 | 17912* | 1576 | i
Cc1ccc(CNC(=O)C(=O)NCCCn2ccnc2)cc1 | x | x | -0.48 | x | x | x | x | x | x

Screens as filed in PubChem.
